According to PubChem BioAssay (NCI):
The panel holds about 83,000 compounds, 20% with a hit somewhere; the sample as a whole holds those more often.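 Negative percent growth values reflect cell death: -40 means 40% of the cells present at the start died, and -100 means all died.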 Values without a mark were called inactive. Activity calls are given as the source filed them. The calls were made as follows: active = growth percent below 10; inactive = the rest.

Experiments:
Experiment in all cases: NCI-60 one-dose screen, 48 h (100 = growth as untreated, 0 = no growth, -100 = all killed)
Conditions in all cases: 10 µM unless noted
SR leukemia = test system: SR leukemia
OVCAR-8 ovarian = test system: OVCAR-8 ovarian
OVCAR-5 ovarian = test system: OVCAR-5 ovarian
OVCAR-4 ovarian = test system: OVCAR-4 ovarian
SK-OV-3 ovarian = test system: SK-OV-3 ovarian
IGROV1 ovarian = test system: IGROV1 ovarian
OVCAR-3 ovarian = test system: OVCAR-3 ovarian
HS 578T breast = test system: HS 578T breast
NCI/ADR-RES ovarian = test system: NCI/ADR-RES ovarian

## COC(=O)C(Cc1ccccc1)NC(=O)c1ccc(NC(=O)c2[nH]c(C)c(Cl)c2Cl)c(OC(C)C)c1 (stereo unspecified)
SR leukemia
  growth: 17.4%
OVCAR-8 ovarian
  growth: -29.8% (active)
OVCAR-5 ovarian
  growth: 93.2%
OVCAR-4 ovarian
  growth: 39.7%
SK-OV-3 ovarian
  growth: 99.1%
IGROV1 ovarian
  growth: 83.1%
OVCAR-3 ovarian
  growth: 12.9%
HS 578T breast
  growth: 62.1%
NCI/ADR-RES ovarian
  growth: 31.4%

## Cc1[nH]c(C2CC(c3ccc(C(F)(F)F)c(F)c3)=NN2c2ccccc2)c(C)c1C(=O)NCC(F)(F)F (stereo unspecified)
SR leukemia
  growth: 81.6%
OVCAR-8 ovarian
  growth: 87.8%
OVCAR-5 ovarian
  growth: 94.8%
OVCAR-4 ovarian
  growth: 92.5%
SK-OV-3 ovarian
  growth: 85.6%
IGROV1 ovarian
  growth: 67.3%
OVCAR-3 ovarian
  growth: 98.2%
HS 578T breast
  growth: 87%
NCI/ADR-RES ovarian
  growth: 89.7%

## CN1CCN(CCCOc2cccc3nc(Nc4ccc(F)c(F)c4)ccc23)CC1
SR leukemia
  growth: 0.217% (active)
OVCAR-8 ovarian
  growth: 24.5%
OVCAR-5 ovarian
  growth: -20.9% (active)
OVCAR-4 ovarian
  growth: 39.3%
SK-OV-3 ovarian
  growth: 24.2%
IGROV1 ovarian
  growth: -12.4% (active)
OVCAR-3 ovarian
  growth: 8.36% (active)
HS 578T breast
  growth: 16.8%
NCI/ADR-RES ovarian
  growth: 12.1%

## C=C1C(=O)O[C@H]2[C@H]1CC/C(COC(=O)/C=C\C(=O)NCc1ccc(Cn3c(=O)sn(CCCl)c3=O)cc1)=C\CC[C@@]1(C)O[C@@H]21
SR leukemia
  growth: 15.5%
OVCAR-8 ovarian
  growth: 86.9%
OVCAR-5 ovarian
  growth: 91%
SK-OV-3 ovarian
  growth: 115%
IGROV1 ovarian
  growth: 34.8%
OVCAR-3 ovarian
  growth: 36.2%
HS 578T breast
  growth: 110%
NCI/ADR-RES ovarian
  growth: 108%

## Cc1ccc2nc(-c3ccc(C(=O)NNC(=S)Nc4ccccc4)cc3)[nH]c2c1
SR leukemia
  growth: 88.6%
OVCAR-8 ovarian
  growth: 95.7%
OVCAR-5 ovarian
  growth: 98.3%
OVCAR-4 ovarian
  growth: 88.2%
SK-OV-3 ovarian
  growth: 98.3%
IGROV1 ovarian
  growth: 86.4%
OVCAR-3 ovarian
  growth: 95%
HS 578T breast
  growth: 111%
NCI/ADR-RES ovarian
  growth: 100%

## C=CCC(CCCC)(C(=O)OCC)C(=O)OCC
SR leukemia
  growth: 95.9%
OVCAR-8 ovarian
  growth: 102%
OVCAR-5 ovarian
  growth: 106%
OVCAR-4 ovarian
  growth: 116%
SK-OV-3 ovarian
  growth: 117%
IGROV1 ovarian
  growth: 119%
HS 578T breast
  growth: 127%
NCI/ADR-RES ovarian
  growth: 108%

## O=C(Nc1ncc(Cc2ccccc2)s1)c1ccc2c(c1)OCCCO2
SR leukemia
  growth: 7.17% (active)
OVCAR-8 ovarian
  growth: 44.9%
OVCAR-5 ovarian
  growth: 47.6%
OVCAR-4 ovarian
  growth: 52.3%
SK-OV-3 ovarian
  growth: 55.2%
IGROV1 ovarian
  growth: 41.1%
OVCAR-3 ovarian
  growth: -10.5% (active)
HS 578T breast
  growth: 49.7%
NCI/ADR-RES ovarian
  growth: 9.35% (active)

## O=C1/C(=C/c2ccccc2F)CN(C(=O)C(Cl)Cl)C/C1=C\c1ccccc1F
SR leukemia
  growth: -11.4% (active)
OVCAR-8 ovarian
  growth: 2.66% (active)
OVCAR-5 ovarian
  growth: -41.6% (active)
OVCAR-4 ovarian
  growth: 14.9%
SK-OV-3 ovarian
  growth: 32.4%
IGROV1 ovarian
  growth: -36.9% (active)
OVCAR-3 ovarian
  growth: -94% (active)
HS 578T breast
  growth: 4.55% (active)
NCI/ADR-RES ovarian
  growth: 5.18% (active)

## CCCn1nc(C(=O)N(C)Cc2ccccc2)c2c1CCC(N1CCc3ccccc31)C2 (stereo unspecified)
SR leukemia
  growth: 104%
OVCAR-8 ovarian
  growth: 93.4%
OVCAR-4 ovarian
  growth: 102%
SK-OV-3 ovarian
  growth: 112%
IGROV1 ovarian
  growth: 85.1%
OVCAR-3 ovarian
  growth: 102%
HS 578T breast
  growth: 96.4%
NCI/ADR-RES ovarian
  growth: 94.4%

## Oc1ccc(/C=C/c2ccc(O)cc2)cc1
SR leukemia
  growth: 47.7%
OVCAR-8 ovarian
  growth: 35.7%
OVCAR-5 ovarian
  growth: 135%
OVCAR-4 ovarian
  growth: 12%
SK-OV-3 ovarian
  growth: 99.7%
IGROV1 ovarian
  growth: 43.9%
OVCAR-3 ovarian
  growth: 47.7%
HS 578T breast
  growth: 61.3%
NCI/ADR-RES ovarian
  growth: 20.3%

## COc1cc(OC)c(C(=O)C(CN(C)C)CN(C)C)cc1OC
SR leukemia
  growth: -49.3% (active)
OVCAR-8 ovarian
  growth: 104%
OVCAR-5 ovarian
  growth: 110%
OVCAR-4 ovarian
  growth: 54.1%
SK-OV-3 ovarian
  growth: 85.1%
IGROV1 ovarian
  growth: 109%
OVCAR-3 ovarian
  growth: 1.07% (active)
HS 578T breast
  growth: 108%
NCI/ADR-RES ovarian
  growth: 94.3%

## CN1CCN(C(=S)SCCCCOc2cc(=O)oc3ccccc23)CC1
SR leukemia
  growth: 67.4%
OVCAR-8 ovarian
  growth: 78.4%
OVCAR-5 ovarian
  growth: 101%
OVCAR-4 ovarian
  growth: 72.4%
SK-OV-3 ovarian
  growth: 99.5%
IGROV1 ovarian
  growth: 102%
OVCAR-3 ovarian
  growth: 95.8%
HS 578T breast
  growth: 96.2%
NCI/ADR-RES ovarian
  growth: 76.2%

## Cc1cc(Nc2ccc(C(=O)N3CCCC3)cc2)nc(NCCCNc2ccnc3cc(Cl)ccc23)n1
SR leukemia
  growth: 19.1%
OVCAR-8 ovarian
  growth: 108%
OVCAR-5 ovarian
  growth: 103%
SK-OV-3 ovarian
  growth: 101%
IGROV1 ovarian
  growth: 76.2%
OVCAR-3 ovarian
  growth: 90.3%
HS 578T breast
  growth: 92.3%
NCI/ADR-RES ovarian
  growth: 99.8%

## O=C(NCc1cccc(CNC(=O)Nc2nc3ccccc3[nH]2)c1)Nc1nc2ccccc2[nH]1
SR leukemia
  growth: 40.1%
OVCAR-8 ovarian
  growth: -52.3% (active)
OVCAR-5 ovarian
  growth: -2.26% (active)
OVCAR-4 ovarian
  growth: -75.7% (active)
SK-OV-3 ovarian
  growth: -19% (active)
IGROV1 ovarian
  growth: 13.7%
OVCAR-3 ovarian
  growth: -42.3% (active)
HS 578T breast
  growth: -15.3% (active)
NCI/ADR-RES ovarian
  growth: 83.3%

## COc1cc(OC)c(/C=C/C(=O)c2c(O)cc(OC)c(C3CCN(C)CC3)c2OC)c(OC)c1
SR leukemia
  growth: -22.2% (active)
OVCAR-5 ovarian
  growth: -29.8% (active)
OVCAR-4 ovarian
  growth: 19.3%
SK-OV-3 ovarian
  growth: -79.7% (active)
IGROV1 ovarian
  growth: 29.1%
OVCAR-3 ovarian
  growth: -51.1% (active)
HS 578T breast
  growth: -46.2% (active)
NCI/ADR-RES ovarian
  growth: -19.3% (active)

## CCOC(=O)/C=C1\S/C(=N\Nc2cc(=O)[nH]c3ccccc23)N(c2ccccc2)C1=O
SR leukemia
  growth: 96.6%
OVCAR-8 ovarian
  growth: 100%
OVCAR-4 ovarian
  growth: 84.3%
SK-OV-3 ovarian
  growth: 101%
IGROV1 ovarian
  growth: 105%
OVCAR-3 ovarian
  growth: 104%
HS 578T breast
  growth: 101%
NCI/ADR-RES ovarian
  growth: 101%

## C=C(CNCCc1ccc(O)cc1)[C@@H]1CC[C@]2(CO)CC[C@]3(C)[C@H](CC[C@@H]4[C@@]5(C)CCC(=O)C(C)(C)[C@@H]5CC[C@]43C)[C@@H]12
SR leukemia
  growth: -24.9% (active)
OVCAR-8 ovarian
  growth: -70.3% (active)
OVCAR-5 ovarian
  growth: 90%
OVCAR-4 ovarian
  growth: 58.1%
SK-OV-3 ovarian
  growth: 92.4%
IGROV1 ovarian
  growth: 30.9%
OVCAR-3 ovarian
  growth: 39.7%
HS 578T breast
  growth: 51.9%
NCI/ADR-RES ovarian
  growth: 33%

## O=S(=O)(NCCCNc1nccc(-c2c(-c3cccc(F)c3)nc3occn23)n1)c1ccc(F)cc1
SR leukemia
  growth: 53.8%
OVCAR-8 ovarian
  growth: 30.1%
OVCAR-5 ovarian
  growth: 89.9%
OVCAR-4 ovarian
  growth: 37%
SK-OV-3 ovarian
  growth: 54.5%
IGROV1 ovarian
  growth: 24.5%
OVCAR-3 ovarian
  growth: 55.3%
HS 578T breast
  growth: 59%
NCI/ADR-RES ovarian
  growth: 42.4%
